Laboratory results: PubChem BioAssay (NCATS)
Results filed as inconclusive are left out. Entries that show only a call come without a potency. Active and inactive are the calls of the source. Calls follow the shape of the dose curve; as a rule, active = well fitted inhibition curve with a large enough effect; inconclusive = small, poorly fitted or top-dose-only effect; inactive = flat fitted curve, though single readings scatter.

How the values were obtained:
Assay in all cases: qHTS profiling for inhibitors of Plasmodium falciparum proliferation (AID 504749); also: nearly all actives have a fitted effect of over 60% in size
Conditions in all cases: P. falciparum in erythrocytes, SYBR Green DNA, 72 h; series mostly up to 28.7 µM
FAB9 = test system: FAB9
Procedure, shortened: (§1)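 Parasite proliferation within erythrocytes, 72 h exposure. Endpoint: SYBR Green I fluorescence after overnight lysis at room temperature. Controls: 0.29 uM artemisinin, DMSO.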

GB4 = test system: GB4
Procedure, shortened: as §1

HB3 = test system: HB3
Procedure, shortened: as §1

ICS = test system: ICS
Procedure, shortened: as §1

JCK = test system: JCK
Procedure, shortened: as §1

N140 = test system: N140
Procedure, shortened: as §1

P93_24 = test system: P93_24
Procedure, shortened: as §1

P94_40 = test system: P94_40
Procedure, shortened: as §1

PAD = test system: PAD
Procedure, shortened: as §1

PC15 = test system: PC15
Procedure, shortened: as §1
Potency is read from the fitted curve at half-maximal effect.

Compound | Potency (FAB9) | Potency (GB4) | Potency (HB3) | Potency (ICS) | Potency (JCK) | Potency (N140) | Potency (P93_24) | Potency (P94_40) | Potency (PAD) | Potency (PC15)
CCOC(=O)c1ccccc1C(=O)OCC | inactive | inactive | inactive | inactive | inactive | inactive | inactive | inactive | inactive | inactive
CN1C2CCC1CC(OC(c1ccccc1)c1ccc(Cl)cc1)C2 (centres undefined) | 11.2 µM (active) | 6.01 µM (active) | 12.6 µM (active) | 3.55 µM (active) | 12.6 µM (active) | 11.2 µM (active) | 8.91 µM (active) | 10 µM (active) | 12.6 µM (active) | 3.98 µM (active)
S=C=S | inactive | inactive | inactive | inactive | inactive | inactive | inactive | inactive | inactive | inactive
CCCC(C)(COC(N)=O)COC(=O)NC1CC1 (centres undefined) | inactive | inactive | inactive | inactive | inactive | inactive | inactive | inactive | inactive | inactive
O=C(O)C(Cl)(Cl)Cl | inactive | inactive | inactive | inactive | inactive | inactive | inactive | inactive | inactive | inactive
ClC=C(Cl)Cl | inactive | inactive | inactive | inactive | inactive | inactive | inactive | inactive | inactive | inactive
C=CCN1CCC23c4c5ccc(O)c4O[C@H]2C(=O)CC[C@@]3(O)C1C5 (some centres undefined) | inactive | inactive | inactive | inactive | inactive | inactive | inactive | inactive | inactive | inactive
CCC(N)Cc1c[nH]c2ccccc12 (centres undefined) | inactive | inactive | inactive | inactive | inactive | inactive | inactive | inactive | inactive | inactive
O=C1CCO1 | inactive | inactive | inactive | inactive | inactive | inactive | inactive | inactive | inactive | –
CNC(=O)OCC[N+](C)(C)C | inactive | inactive | inactive | inactive | inactive | inactive | inactive | inactive | inactive | inactive
Clc1ccccc1Cl | inactive | inactive | inactive | inactive | inactive | inactive | inactive | inactive | inactive | inactive
O=C/C=C/c1ccccc1 | inactive | inactive | inactive | inactive | inactive | inactive | inactive | inactive | inactive | inactive
C[C@H]1CC[C@@H]2[C@@H](C)[C@H]3[C@H](C[C@H]4[C@@H]5CC=C6CC(O[C@@H]7O[C@H](CO)[C@H](O)[C@H](O[C@@H]8O[C@H](CO)[C@@H](O)[C@H](O)[C@H]8O)[C@H]7O[C@H]7O[C@@H](C)[C@H](O)[C@@H](O)[C@H]7O)CC[C@]6(C)[C@H]5CC[C@]34C)N2C1 (some centres undefined) | inactive | inactive | inactive | inactive | inactive | inactive | inactive | inactive | inactive | inactive
CCC(C)(S(=O)(=O)CC)S(=O)(=O)CC | inactive | inactive | inactive | inactive | inactive | inactive | inactive | inactive | inactive | inactive
CCON=O | inactive | inactive | inactive | inactive | inactive | inactive | inactive | inactive | inactive | inactive
CC(=O)OO | inactive | inactive | inactive | inactive | inactive | inactive | inactive | inactive | inactive | inactive
O=c1[nH]c(=O)n(Cl)c(=O)n1Cl | inactive | inactive | inactive | inactive | inactive | inactive | inactive | inactive | inactive | inactive
CC(C)(O)C1C2OC(=O)C1C1(O)CC3OC34C(=O)OC2C14C (centres undefined) | inactive | inactive | inactive | inactive | inactive | inactive | inactive | inactive | inactive | inactive
S=C(S)N1CCNCC1 | inactive | inactive | inactive | inactive | inactive | inactive | inactive | inactive | inactive | inactive
ClC1C(Cl)C(Cl)C(Cl)C(Cl)C1Cl (centres undefined) | inactive | inactive | inactive | inactive | inactive | inactive | inactive | inactive | inactive | inactive
CC(N)Cc1ccc(O)cc1 (centres undefined) | inactive | inactive | inactive | inactive | inactive | inactive | inactive | inactive | inactive | inactive
C=CCN1CC[C@]23c4c5ccc(O)c4O[C@H]2[C@@H](O)C=C[C@H]3[C@H]1C5 | inactive | inactive | inactive | inactive | inactive | inactive | inactive | inactive | inactive | inactive
CCCC(C)C1(CC)C(=O)NC(=O)NC1=O (centres undefined) | inactive | inactive | inactive | inactive | inactive | inactive | inactive | inactive | inactive | inactive
O=C1CC[C@@]2(O)C3Cc4ccc(O)c5c4C2(CCN3CC2CC2)[C@H]1O5 (some centres undefined) | inactive | inactive | inactive | inactive | inactive | inactive | inactive | inactive | inactive | inactive

Compound | Potency (FAB9) | Potency (GB4) | Potency (HB3) | Potency (ICS) | Potency (JCK) | Potency (N140) | Potency (P93_24) | Potency (P94_40) | Potency (PAD) | Potency (PC15)
c1ccc2sc(SNC3CCCCC3)nc2c1 | inactive | inactive | inactive | inactive | inactive | inactive | inactive | inactive | inactive | inactive
CC(Cc1ccccc1)NC=O (centres undefined) | inactive | inactive | inactive | inactive | inactive | inactive | inactive | inactive | inactive | inactive
O[C@H]1[C@H]2[C@H](O)CCCN2C[C@H]1O | inactive | inactive | inactive | inactive | inactive | inactive | inactive | inactive | inactive | inactive
Cn1sc(Cl)cc1=O | inactive | inactive | inactive | inactive | inactive | inactive | inactive | inactive | inactive | inactive
O=[N+]([O-])C(Br)(CO)CO | inactive | inactive | inactive | inactive | inactive | inactive | inactive | inactive | inactive | inactive
C=CCN(C1=NCCN1)c1c(Cl)cccc1Cl | inactive | inactive | inactive | inactive | inactive | inactive | inactive | inactive | inactive | inactive
C#CC(C)(O)CC (centres undefined) | inactive | inactive | inactive | inactive | inactive | inactive | inactive | inactive | inactive | inactive
O=Cc1ccco1 | inactive | inactive | inactive | inactive | inactive | inactive | inactive | inactive | inactive | inactive
COC1=CC=C2[C@H]3Cc4ccc(OC)c5c4[C@@]2(CCN3C)[C@H]1O5 | inactive | inactive | inactive | inactive | inactive | inactive | inactive | inactive | inactive | inactive
O=C(CCl)c1ccc(Oc2ccc(C(=O)CCl)cc2)cc1 | inactive | inactive | inactive | inactive | inactive | inactive | inactive | inactive | inactive | inactive
[N-]=[N+]=CC(=O)OCC(N)C(=O)O (centres undefined) | inactive | inactive | inactive | inactive | inactive | inactive | inactive | inactive | inactive | inactive
COc1ccc2c3c1O[C@H]1C(=O)CC[C@H]4[C@@H](C2)N(C)CC[C@]314 | inactive | inactive | inactive | inactive | inactive | inactive | inactive | inactive | inactive | inactive
O=P(O)(O)C(Cl)(Cl)P(=O)(O)O | inactive | inactive | inactive | inactive | inactive | inactive | inactive | inactive | inactive | inactive
NCC(O)c1cccc(O)c1 (centres undefined) | inactive | inactive | inactive | inactive | inactive | inactive | inactive | inactive | inactive | inactive
CNC(C)C(O)c1ccc(O)cc1 (centres undefined) | inactive | inactive | inactive | inactive | inactive | inactive | inactive | inactive | inactive | inactive
N#CC1(N2CCCCC2)CCCCC1 | inactive | inactive | inactive | inactive | inactive | inactive | inactive | inactive | inactive | inactive
Clc1ccc(C2(Cn3cncn3)OCCO2)c(Cl)c1 | inactive | inactive | inactive | inactive | inactive | inactive | inactive | inactive | inactive | inactive
ClC(Cl)(Cl)Cl | inactive | inactive | inactive | inactive | inactive | inactive | inactive | inactive | inactive | inactive
O=C(CS(=O)C(c1ccccc1)c1ccccc1)NO (centres undefined) | inactive | inactive | inactive | inactive | inactive | inactive | inactive | inactive | inactive | inactive
N#CN | inactive | inactive | inactive | inactive | inactive | inactive | inactive | inactive | inactive | inactive
CCC1(CC)C(=O)NC(=O)N(C)C1=O | inactive | inactive | inactive | inactive | inactive | inactive | inactive | inactive | inactive | inactive
FC(F)OC(F)(F)C(F)Cl (centres undefined) | inactive | inactive | inactive | inactive | inactive | inactive | inactive | inactive | inactive | inactive
COc1ccc(OC)c(C(O)C(C)N)c1 (centres undefined) | inactive | inactive | inactive | inactive | inactive | inactive | inactive | inactive | inactive | inactive
O=[N+]([O-])c1ccc(F)c([N+](=O)[O-])c1 | inactive | inactive | inactive | inactive | inactive | inactive | inactive | inactive | inactive | inactive
